KinaseGlo FLuc: blocks Kinase-Glo luciferase, a counter-screen artifact; Potency, µM (top dose mostly 38.3 µM), actives largely listed as inhibitors; Q27757; AID 1379; Kinase-Glo luciferase, ATP luminescence, 8 min; hit rate 0.28% among 200,000; also: nearly all actives have a fitted effect of over 60% in size
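Compound is pinned into ATP-containing buffer (10 uM ATP, imidazole pH 7.2, 7 mM MgCl2). Kinase-Glo luciferase reagent is then added. Light output is recorded following an 8-min room-temperature incubation.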
RORg inh: inhibitors of mouse ROR gamma transcriptional activity | hit rate 5.4% among 310,000 | P51450 | Potency, µM (highest dose often 53.6 µM), actives largely listed as inhibitors | Drosophila S2 Gal4-RORgamma UAS-luciferase reporter, 20 h; also: nearly all actives have a fitted effect of over 60% in size
Target sequence (P51450 whole entry, looked up, the tested form may be a part): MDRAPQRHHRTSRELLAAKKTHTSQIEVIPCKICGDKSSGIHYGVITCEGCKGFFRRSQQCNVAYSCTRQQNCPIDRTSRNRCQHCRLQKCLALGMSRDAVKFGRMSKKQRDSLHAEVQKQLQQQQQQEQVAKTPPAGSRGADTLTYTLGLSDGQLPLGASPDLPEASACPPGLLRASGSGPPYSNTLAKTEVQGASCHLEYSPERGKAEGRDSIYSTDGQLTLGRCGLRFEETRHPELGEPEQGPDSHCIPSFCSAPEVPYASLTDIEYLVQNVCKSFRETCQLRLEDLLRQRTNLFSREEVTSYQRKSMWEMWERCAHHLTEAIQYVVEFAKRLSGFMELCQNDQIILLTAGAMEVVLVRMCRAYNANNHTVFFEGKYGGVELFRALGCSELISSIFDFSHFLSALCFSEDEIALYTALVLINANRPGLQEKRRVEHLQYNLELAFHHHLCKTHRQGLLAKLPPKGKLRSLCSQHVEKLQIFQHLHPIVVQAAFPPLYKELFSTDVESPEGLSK
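Drosophila Schneider cells stably carrying a metallothionein-driven Gal4 DBD–ROR gamma fusion and a UAS-Photinus luciferase reporter were exposed to compound for 1 hr, then induced with copper sulfate (700 uM final) for 20 hr at ambient temperature before luminescence reading.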
VP16 counter: counter-screen for ROR gamma inhibitors: Gal4-VP16 reporter | Drosophila S2 Gal4-VP16 UAS-luciferase, luminescence, 20 h | Potency, µM (series often up to 53.6 µM), most hits filed as inhibitors | hit rate 3.5% among 310,000;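 also: Gal4-VP16 expression switched on by copper sulfate through the metallothionein promoter; nearly all actives have a fitted effect of over 50% in size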
Hits are given with their value; i = inactive; ? = inconclusive; nt = not tested or not shown; ! = not confirmed by another sample; [ ] = remark or other dose. Compounds with a hit are over-represented: about 6.2% of the library has one in this group of screens. Calls follow the shape of the dose curve; as a rule, active = well fitted curve in the direction sought with a large enough effect; inconclusive = small, poorly fitted or top-dose-only effect, or another doubt; inactive = no such curve, though single readings can be large; an effect the other way counts as inactive or inconclusive.

SMILES	KinaseGlo FLuc	RORg inh	VP16 counter
Cc1ccc(C(=O)Nc2ccc3c(c2)OCCO3)cc1	nt	10µM	10µM
C=C1/C(=C\C=C2/CCC[C@]3(C)[C@@H]([C@H](C)CCCC(C)(C)O)CC[C@@H]23)C[C@@H](O)C[C@@H]1O	i	10µM!	?
Cc1cc(NC(=S)N(CCN2CCOCC2)Cc2ccccc2F)ccc1Cl	i	10µM	?
COc1ccc(NC(=O)N2CCC(c3nc4ccccc4[nH]3)CC2)cc1	i	i	i
O=C(NCCN1CCCC1)c1ccccc1Cl	i	i	i
O=C(C1CCCCC1)N1CCCc2ccccc21	i	i	i
C=CCOC(=O)c1ccc(N2CCN(c3ccccc3)CC2)nc1	nt	i	i
Cc1ccc2nc(C)c(C(=O)N/N=C/c3cccs3)n2c1	i	11µM	i
CCC(C)NC(=O)c1ccc(-n2c(=S)[nH]c3ccccc3c2=O)cc1 (stereo not drawn)	i	i	i
Cc1ccsc1/C=N/NC(=O)c1sccc1C	?	7.9µM	?
C/C(=N\NC(=O)CN1CCCCC1)c1ccccc1O	nt	3.55µM	15.8µM
Brc1ccc(-c2nc(N/N=C/c3cccnc3)c3ccccc3n2)cc1	7.1µM	?	?
CC12CN(C(=S)Nc3ccccc3)CC(C)(CN(C(=S)Nc3ccccc3)C1)C2=O	i	i	i
O=C(CN1CCC(C(=O)c2ccc3c(c2)OCCO3)CC1)Nc1ccccc1C(F)(F)F	nt	?	i
O=[N+]([O-])c1ccc(-n2nnnc2-c2ccccc2)c([N+](=O)[O-])c1	i	4µM	5.6µM
Cc1ccc(NC(=O)N2CCCC2C(=O)Nc2nnc(C(C)C)s2)cc1 (stereo not drawn)	nt	i	i
CC1C(NC(=O)/C(=N/OC(C)(C)C(=O)O)c2csc(N)n2)C(=O)N1S(=O)(=O)O (stereo not drawn)	i	i	i
Cc1c(NC(=O)c2cc3c(s2)CCCC3)c(=O)n(-c2ccccc2)n1C	i	?	i
CC(=O)OC[C@@H]1O[C@@H](O/N=C2/C[C@@H](O)[C@@H](O)[C@@H]3[C@@H]4C(=O)N(Cc5ccc6c(c5)OCO6)C(=O)[C@H]4CC[C@H]23)[C@H](OC(C)=O)[C@H](OC(C)=O)[C@@H]1OC(C)=O	nt	i[10 µM]	i[10 µM]
CCOc1cccc2sc(N(CCCN(C)C)C(=O)c3ccc(S(=O)(=O)N4CCCCCC4)cc3)nc12	nt	i	i
CCC(NC(=O)Nc1nccs1)(C(F)(F)F)C(F)(F)F	i	i[10 µM]	i
CCOC(=O)c1cccc(NS(=O)(=O)c2c(C)[nH]c(C)c2C(=O)N2CCCC2)c1	nt	i	i
Cc1ccccc1OCc1nnc(SCC(=O)N2CCc3ccccc32)n1C	i	i	i
Clc1ccc2nc(N3CCCCC3)[nH]c2c1	i	i	i
CC(C)(C)C(=O)NC(=S)Nc1ccccc1N1CCCC1	i	i	?
SMILES	KinaseGlo FLuc	RORg inh	VP16 counter
CC1(OC(=O)C2CCCC2)C(=O)C=C2C=C(c3ccsc3)N(c3cccc(C#N)c3)C=C2C1=O (stereo not drawn)	i[7.66 µM]	nt	nt
Cc1ccc(-n2c(C)cc(C(=O)CN3CCOCC3)c2C)cc1C	i	?	i
COc1cccc(CN2CCNC(=O)C2CC(=O)N(C)C2CCOCC2)c1 (stereo not drawn)	nt	i	i
CC1CCC(C(=O)O)NC1c1cccc(N2CCOCC2)c1 (stereo not drawn)	nt	i[10 µM]	i[10 µM]
Cc1c2ccccc2nc2c(F)c(NCCO)c(F)c(F)c12	i	i	i
Cc1onc(-c2ccccc2)c1C(=O)N/N=C/c1cn(C)c2ccccc12	i	11µM	?
CCC(C(=O)NC1CCCCC1)N(Cc1cccs1)C(=O)c1snc(C(N)=O)c1N (stereo not drawn)	i	i	i
NS(=O)(=O)c1cnccc1Nc1ccc(Cl)cc1	i	i	i
Cc1ccc(OCCOc2ccc(Br)cc2)c([N+](=O)[O-])n1	i	i	i
COCCCN(C(=O)CC1OC(=O)c2ccccc21)c1c(N)n(Cc2ccccc2)c(=O)[nH]c1=O (stereo not drawn)	nt	i	i
Cc1ccc(NC(=O)c2ccc(=O)[nH]c2)cc1S(=O)(=O)N1CCCCC1	nt	i	i
Cc1c(CN2CCc3c([nH]c4ccccc34)C2C2CCCCC2)cnn1C (stereo not drawn)	i	i	i
Cn1cccc1C(=O)N1CCC2(CCCN(c3ccccn3)C2)CC1	i	i	i
CCOC(=O)C1CCN(C2=NC(=O)/C(=C/c3ccc(Cl)cc3)S2)CC1	nt	i	i
COc1ccc(NC(=O)NCCCCc2ccccc2)cc1	nt	i	i
O=C(NCC(=O)N1CCCC(C(F)(F)F)C1)c1ccc(Oc2ccccc2)cc1 (stereo not drawn)	nt	8.9µM	13µM
O=C(CCC1CCCCC1=O)c1ccccc1 (stereo not drawn)	i	i	i
O=[N+]([O-])/C=C/c1cc2ccccc2[nH]1	nt	10µM	?
CCCC(=O)Nc1ccc(C(N)=O)cc1	i	i	i
COc1ccc(OC)c(NC(=O)CN(Cc2ccc(F)cc2)C2CCCCC2)c1	nt	?	18µM
Cc1nnc(-c2ccccc2)c(=O)n1/N=C/c1c(O)ccc2ccccc12	i	?	18µM
CCCn1c(/N=C/c2ccccc2O)nc2ccccc21	i	i	i
NS(=O)(=O)c1ccc(NC(=S)NC2CCCCCC2)cc1	i	i	i
COc1ccc(-c2nc3ccccc3n2Cc2ccc(C)cc2)cc1	i	12.6µM	?
Cn1nccc1C(=O)N/N=C/c1c(O)ccc2ccccc12	nt	3.2µM	2.8µM
SMILES	KinaseGlo FLuc	RORg inh	VP16 counter
COc1cccc(/C=N/NC(=O)CNC(=O)c2ccncc2)c1O	nt	15.8µM	?
CCN(Cc1nc(-c2ccccc2)no1)C(=O)c1ccco1	nt	i	i
Cc1cc(C)n(CCN(C)Cc2nc(Cc3ccccc3F)no2)n1	i	11µM	?
CC(=O)c1ccc(-c2c(C3C4C=CCC(C)C4C(=O)N3Cc3ccccc3)ccc3ccccc23)cc1 (stereo not drawn)	nt	i	i
COc1ccc(Cc2nnc(NC(=O)c3c(-c4ccccc4)noc3C)s2)cc1OC	i	?	i
Cc1ccc(C)c(N2CCN(C(=O)CCCn3ncn4c(cc5occc54)c3=O)CC2)c1	nt	i	i
COc1ccc(Nc2nc(C)c(-c3ccccc3)s2)cc1	i	11.2µM	?
Cc1ccc(Cl)cc1NC(=O)C(=O)N1CCCCC1	i	i	i
O=P(O)(CCP(=O)(O)c1ccccc1)c1ccccc1	i[7.66 µM]	nt	nt
Cc1ccccc1CN1C(=O)C(C)S/C1=N/N=C/c1ccco1 (stereo not drawn)	nt	i	i
S=C(NCc1cccs1)Nc1ccccc1Cl	i	13µM	14µM
C=C1c2cccc(C(F)(F)F)c2O[C@H](C(=O)OCC)C1OC (mixture of isomers)	i	i	i
COc1ccc2nc(Nc3nc(CSc4nc5ccccc5[nH]4)cc(=O)[nH]3)nc(C)c2c1	i	5.6µM	5µM
O=C(NCCOc1ccccc1)c1ccccc1Cl	nt	i	?
COc1ccccc1-c1coc2cc(O)ccc2c1=O	i	?	i
CC(C)CCC(CCNCc1ccccn1)c1ccc(Cl)cc1 (stereo not drawn)	nt	11.2µM	i
COc1cc(C(CC(=O)Nc2ccc(Cl)cn2)N2Cc3ccccc3C2=O)cc(OC)c1OC (stereo not drawn)	nt	i	i
